High-throughput results (PubChem)
Only some compounds are listed: those with a hit (about 3.3% of all), similar ones and a draw of the others.
USP28 inh: human USP28 deubiquitinase inhibition | Q96RU2 | purified USP28, Ub-rhodamine cleavage fluorescence, 30 min | inhibition, % at 25 µM | 3% of 47,000 active | AID 1645857
Target sequence (Q96RU2 whole entry, looked up): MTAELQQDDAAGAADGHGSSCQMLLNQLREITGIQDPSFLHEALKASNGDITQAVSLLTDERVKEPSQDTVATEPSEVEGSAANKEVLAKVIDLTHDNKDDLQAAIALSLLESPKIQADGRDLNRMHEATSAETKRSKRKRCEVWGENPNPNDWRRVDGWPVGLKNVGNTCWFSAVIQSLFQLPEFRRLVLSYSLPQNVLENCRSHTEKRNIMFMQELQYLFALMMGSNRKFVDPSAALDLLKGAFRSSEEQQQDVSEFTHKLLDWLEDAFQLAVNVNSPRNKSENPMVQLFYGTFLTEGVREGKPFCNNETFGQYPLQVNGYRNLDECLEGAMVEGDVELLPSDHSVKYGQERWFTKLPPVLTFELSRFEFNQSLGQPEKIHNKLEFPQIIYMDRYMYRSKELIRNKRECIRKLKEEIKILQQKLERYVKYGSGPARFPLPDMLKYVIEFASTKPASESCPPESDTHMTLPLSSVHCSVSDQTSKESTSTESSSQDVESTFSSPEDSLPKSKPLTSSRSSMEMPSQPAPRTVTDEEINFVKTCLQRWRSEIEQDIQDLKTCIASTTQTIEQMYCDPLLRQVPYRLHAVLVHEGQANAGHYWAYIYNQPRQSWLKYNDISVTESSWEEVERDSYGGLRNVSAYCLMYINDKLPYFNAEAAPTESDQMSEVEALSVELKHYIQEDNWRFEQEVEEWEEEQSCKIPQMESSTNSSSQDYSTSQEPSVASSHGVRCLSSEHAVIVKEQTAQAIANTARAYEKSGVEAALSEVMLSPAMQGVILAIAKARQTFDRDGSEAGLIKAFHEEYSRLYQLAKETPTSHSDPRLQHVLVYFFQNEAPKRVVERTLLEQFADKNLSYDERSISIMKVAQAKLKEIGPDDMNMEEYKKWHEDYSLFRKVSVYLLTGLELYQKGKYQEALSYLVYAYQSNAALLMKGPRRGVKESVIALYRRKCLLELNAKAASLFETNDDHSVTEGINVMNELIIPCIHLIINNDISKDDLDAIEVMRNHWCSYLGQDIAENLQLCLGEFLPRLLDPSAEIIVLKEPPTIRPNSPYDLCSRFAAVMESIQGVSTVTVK
OTUD3 block: blocks human OTUD3 ubiquitin-rhodamine cleavage; Q5T2D3; purified OTUD3, Ub-rhodamine fluorescence, 2 h; inhibition, % at 25 µM; 0.7% of 47,000 active; AID 1645858
Numbers stand for hits; n = inactive; x = no result given. No stated cut-off is given here; in the data, active means inhibition above about 30%; inactive means the rest.

SMILES	USP28 inh	OTUD3 block
CC(=O)Nc1ccc(-n2cnc(C(=O)N3CCC(C)CC3)c2)nc1	n	n
Cc1nc(-c2ccc(NC(=O)N3CCN(c4cccc(Cl)c4)CC3)cc2)no1	n	n
Cc1c(OCc2ccccc2)noc1C1CCN(C(=O)NC2CCOCC2)CC1	36	n
Cc1cc(SCc2ncon2)c(C)cc1Cl	69	n
NCCC(=O)N1CCC2(CC1)OC(=O)N(Cc1ccccc1)c1ccccc12	n	n
Fc1ccc(-c2cc3nc(NCCCn4ccnc4)ccn3n2)cc1	n	n
Cc1nccc(C(=O)N2CCCC(c3ncc(Cc4cccc(F)c4)o3)C2)n1 (configuration not stated)	n	n
Cn1c(SCC(=O)Nc2ccc(N3CCOCC3)cc2)nnc1-c1ccco1	n	n
O=C(CN1CCN(C(c2ccccc2)c2ccccc2)CC1)Nc1ccc(Cl)cc1C(=O)c1ccccc1	n	n
CC1Oc2ccccc2C(=O)N(Cc2ccccc2)C1=O (configuration not stated)	33	n
Cc1cc(NC(=O)c2cc(-c3cccnc3)n[nH]2)ccc1Br	48	n
O=C(c1nnn(-c2ccc(Cl)cc2)c1-c1cccnc1)N1CCc2ccccc2C1	n	n
N#C/C(=C\c1cccc(Oc2ncccn2)c1)c1ccc2c(c1)OCO2	x	n
Cc1cccc(NC(=O)CCc2nnc3ccc(N4CCCC4)nn23)n1	n	n
O=C(c1cccc([N+](=O)[O-])c1)[C@H]1[C@]2(C(=O)Nc3ccccc32)[C@@H]2CCCN2[C@@]12C(=O)Nc1ccccc12	35	n
CC(=O)NCCc1ccc(O)cc1	n	n
C=C(CC[C@@H](C)[C@H]1CC[C@@H]2[C@]1(C)C[C@@H](O)[C@@]13C[C@@]14C(=O)C[C@H](O)[C@@](C)(C(=O)O)[C@@H]4C(=O)C[C@]23O)C(C)C	32	n
COc1cc2c(cc1OC)-c1c(c(C(=O)O)nn1-c1ccc(F)cc1)C2	n	n
CCOc1ccc(NC(=O)CSc2nnc(Cc3cccc4ccccc34)n2C)cc1	67	n
COc1ccc(N2CCN(c3ncnc4sc(C(=O)Nc5ccc(Oc6ccccc6)cc5)c(C)c34)CC2)cc1	n	n
Cc1cc(-c2cncnc2C2CCCN(C(=O)C3CC3)C2)on1 (configuration not stated)	n	n
CCn1c(Cn2cccn2)nc2cc(NC(=O)CC(C)C)ccc21	n	n
COc1ccc(CCNC(=O)c2noc3c2CCc2sccc2-3)cc1OC	76	n
Cc1ncsc1-c1cc(C(=O)N2CCC[C@]3(C)NC(=O)CCC[C@H]23)ccn1	n	n
Cc1ccc(NC(=O)CCc2ccc3nc[nH]c3c2)cc1F	35	n
SMILES	USP28 inh	OTUD3 block
CC1=C(C(=O)N2CCCCC2)C(c2ccc(Br)cc2)n2ncnc2N1 (configuration not stated)	47	n
CCC1(c2ccccc2)NC(=O)N(CC(=O)c2cc(C)[nH]c2C)C1=O (configuration not stated)	x	n
CCc1nc(N2CCCC2)c2oc3ccccc3c2n1	n	n
CCOc1ccc(-c2c3c4n(c(-c5ccc(OC)cc5)cn4c2C(=O)NC2CCCCC2)CCCC3)cc1	n	n
O=C(Nc1ccc2nc3n(c(=O)c2c1)CCCC3)c1ccc(F)cc1Cl	n	n
Cc1ccc2c(Nc3cccc(F)c3)c(C(=O)N3CCCCC3)cnc2n1	n	n
O=[N+]([O-])c1c(Cl)cccc1-c1c[nH]cc1Cl	47.9	n
O=C1CC(c2ccco2)Cc2[nH]c(=O)c(C(=O)Nc3ccc(Cl)cc3)cc21 (configuration not stated)	35	n
Cc1ccc(N2CCN(S(=O)(=O)c3cc4n(c3)CCCNC4=O)CC2)cc1	n	n
Cc1nc2ccccc2nc1OCC(=O)Nc1cccc(S(=O)(=O)N2CCOCC2)c1	n	n
Cc1ccc(C)c(NC(=O)CSc2nnc(Cc3cccc4ccccc34)n2C)c1	45	n
CC1Cc2cc(S(=O)(=O)N3CCCCCC3)ccc2N1C(=O)C1CC1 (configuration not stated)	n	n
COc1ccc(NC(=O)c2nnn(-c3ccccc3C)c2C)cc1OC	72	n
O=C(Nc1cccc(OC(=O)c2ccc3c(c2)OCO3)c1)c1ccccc1	n	n
O=C(NCc1nc(-c2ccc(N3CCOCC3)cc2)no1)c1cccs1	n	n
O=C(NCc1ccccc1Cl)c1nc(-c2ccc3[nH]ccc3c2)no1	n	n
O=C(c1ccc(N2CCc3ccccc32)s1)N1CCC(N2CCCCC2)CC1	34.6	n
